# Assay results: PMC7862700, “An all-to-all approach to the identification of sequence-specific readers for epigenetic DNA modifications on cytosine”
# Experiments:
# Test in all cases: DAPPL (digital affinity profiling via proximity ligation, sequencing); 10 mM Tris-HCl pH 7.5, 50 mM NaCl, 1 mM DTT, 4% glycerol, room temperature, 30 min; GST-TFs on glutathione beads, 16-mer random dsDNA library, 0.1% formaldehyde crosslink after washing; high values mean tight binding
# Details in all cases: protein: recombinant; tags: N-terminal GST; dsDNA, one strand shown
# ELF4 = ELF4 (Homo sapiens, UniProt Q99607 1-663)
# Summary of the method: (§1)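 Pools were built from human transcription factors expressed in yeast as GST fusions, captured on glutathione beads and DNA-barcoded, along with a tag-only sample. Incubation with 200 nmole of a 16-mer random double-stranded DNA library lasted 30 min at room temperature in Tris/NaCl/DTT/glycerol buffer, and was followed by washing, 0.1% formaldehyde crosslinking, proximity ligation, PCR amplification and Illumina NextSeq500 sequencing. Binding signal is the quotient of each hexamer's read frequency for a factor and its frequency for the tag-only sample.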
# ETV2 = target: T1, ETV2 (Homo sapiens, UniProt O00321 1-342)
# T1 sequence: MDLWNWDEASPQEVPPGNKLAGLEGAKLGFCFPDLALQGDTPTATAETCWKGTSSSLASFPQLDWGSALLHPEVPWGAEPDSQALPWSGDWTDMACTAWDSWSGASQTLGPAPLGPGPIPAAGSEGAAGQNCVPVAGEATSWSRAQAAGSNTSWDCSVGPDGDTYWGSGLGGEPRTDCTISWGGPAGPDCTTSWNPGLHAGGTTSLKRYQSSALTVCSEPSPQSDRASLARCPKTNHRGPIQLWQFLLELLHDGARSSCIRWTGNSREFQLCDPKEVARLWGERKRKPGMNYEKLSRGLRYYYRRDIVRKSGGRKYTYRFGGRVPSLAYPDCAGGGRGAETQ
# Summary of the method: as §1
# ELF3 = target: T2, ELF3 (Homo sapiens, UniProt P78545 1-371)
# T2 sequence: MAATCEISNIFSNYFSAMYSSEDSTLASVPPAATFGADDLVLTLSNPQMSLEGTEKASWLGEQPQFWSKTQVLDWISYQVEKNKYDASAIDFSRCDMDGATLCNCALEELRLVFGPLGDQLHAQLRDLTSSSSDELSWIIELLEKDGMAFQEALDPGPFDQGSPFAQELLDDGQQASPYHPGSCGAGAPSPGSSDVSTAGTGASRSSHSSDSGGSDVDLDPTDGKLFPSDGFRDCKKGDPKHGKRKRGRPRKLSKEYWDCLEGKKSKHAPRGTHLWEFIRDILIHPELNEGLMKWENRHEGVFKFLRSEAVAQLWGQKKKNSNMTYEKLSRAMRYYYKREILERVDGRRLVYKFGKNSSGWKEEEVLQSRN
# Summary of the method: as §1
# ETV1 = ETV1 (Homo sapiens, UniProt P50549 1-477)
# Summary of the method: as §1
# ERF = target: T3, ERF (Homo sapiens, UniProt P50548 1-548)
# T3 sequence: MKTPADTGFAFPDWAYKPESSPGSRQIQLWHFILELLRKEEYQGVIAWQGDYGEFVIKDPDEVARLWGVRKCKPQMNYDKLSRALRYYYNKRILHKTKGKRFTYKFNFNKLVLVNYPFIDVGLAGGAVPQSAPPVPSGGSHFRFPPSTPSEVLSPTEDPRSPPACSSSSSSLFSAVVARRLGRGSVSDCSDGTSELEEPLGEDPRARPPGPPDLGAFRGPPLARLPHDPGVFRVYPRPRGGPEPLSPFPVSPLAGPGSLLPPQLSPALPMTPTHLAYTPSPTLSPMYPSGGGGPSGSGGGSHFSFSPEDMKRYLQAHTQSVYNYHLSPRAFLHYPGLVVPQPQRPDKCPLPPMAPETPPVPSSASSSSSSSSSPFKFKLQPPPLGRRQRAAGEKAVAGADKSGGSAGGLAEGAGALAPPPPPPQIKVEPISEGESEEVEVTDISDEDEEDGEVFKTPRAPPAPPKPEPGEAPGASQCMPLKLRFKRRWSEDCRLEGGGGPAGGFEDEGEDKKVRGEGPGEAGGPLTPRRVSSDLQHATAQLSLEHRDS
# Summary of the method: as §1
# ETV3L = target: T4, ETV3L (Homo sapiens, UniProt Q6ZN32 1-361)
# T4 sequence: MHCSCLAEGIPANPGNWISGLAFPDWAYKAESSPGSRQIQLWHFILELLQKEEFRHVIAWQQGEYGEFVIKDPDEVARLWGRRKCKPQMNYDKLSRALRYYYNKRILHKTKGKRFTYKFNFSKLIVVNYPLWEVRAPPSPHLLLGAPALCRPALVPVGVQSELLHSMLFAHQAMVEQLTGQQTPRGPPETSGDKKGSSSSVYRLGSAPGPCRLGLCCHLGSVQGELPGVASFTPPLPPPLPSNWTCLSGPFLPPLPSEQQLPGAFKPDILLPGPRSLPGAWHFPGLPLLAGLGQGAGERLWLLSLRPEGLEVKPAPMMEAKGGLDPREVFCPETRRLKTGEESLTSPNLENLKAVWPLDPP
# Summary of the method: as §1
# ETS2 = target: T5, ETS2 (Homo sapiens, UniProt P15036 1-469)
# T5 sequence: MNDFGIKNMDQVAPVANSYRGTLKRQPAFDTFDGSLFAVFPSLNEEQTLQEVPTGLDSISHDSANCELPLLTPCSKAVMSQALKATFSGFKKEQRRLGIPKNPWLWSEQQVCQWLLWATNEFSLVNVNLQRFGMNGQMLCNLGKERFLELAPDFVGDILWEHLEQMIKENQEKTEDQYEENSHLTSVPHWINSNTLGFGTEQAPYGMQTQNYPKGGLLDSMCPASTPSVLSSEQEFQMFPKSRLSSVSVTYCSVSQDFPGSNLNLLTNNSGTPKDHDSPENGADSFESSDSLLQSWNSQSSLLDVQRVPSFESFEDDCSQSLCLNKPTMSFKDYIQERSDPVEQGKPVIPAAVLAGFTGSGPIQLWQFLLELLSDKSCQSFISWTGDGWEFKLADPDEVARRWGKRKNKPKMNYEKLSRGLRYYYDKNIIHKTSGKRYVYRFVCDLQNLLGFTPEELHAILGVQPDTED
# Summary of the method: as §1
# ETV7 = target: T6, ETV7 (Homo sapiens, UniProt Q9Y603 1-341)
# T6 sequence: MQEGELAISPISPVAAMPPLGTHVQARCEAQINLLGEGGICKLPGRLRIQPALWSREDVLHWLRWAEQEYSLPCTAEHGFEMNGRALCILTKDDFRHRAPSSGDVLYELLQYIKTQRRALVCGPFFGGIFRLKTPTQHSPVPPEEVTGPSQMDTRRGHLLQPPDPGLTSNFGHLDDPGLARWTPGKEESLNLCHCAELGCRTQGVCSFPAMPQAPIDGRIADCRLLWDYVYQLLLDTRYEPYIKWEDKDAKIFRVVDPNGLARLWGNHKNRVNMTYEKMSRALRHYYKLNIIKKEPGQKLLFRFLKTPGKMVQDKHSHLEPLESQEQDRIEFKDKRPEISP
# Summary of the method: as §1
# ETV3 = target: T7, ETV3 (Homo sapiens, UniProt P41162-2 1-143)
# T7 sequence: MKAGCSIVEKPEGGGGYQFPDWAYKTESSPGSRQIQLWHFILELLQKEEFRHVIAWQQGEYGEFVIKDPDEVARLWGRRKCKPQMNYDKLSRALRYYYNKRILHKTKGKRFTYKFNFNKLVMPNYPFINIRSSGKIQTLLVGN
# Summary of the method: as §1
# ETV6 = ETV6 (Homo sapiens, UniProt P41212 1-452)
# Summary of the method: as §1
# Chain of ETV6 (P41212 whole entry): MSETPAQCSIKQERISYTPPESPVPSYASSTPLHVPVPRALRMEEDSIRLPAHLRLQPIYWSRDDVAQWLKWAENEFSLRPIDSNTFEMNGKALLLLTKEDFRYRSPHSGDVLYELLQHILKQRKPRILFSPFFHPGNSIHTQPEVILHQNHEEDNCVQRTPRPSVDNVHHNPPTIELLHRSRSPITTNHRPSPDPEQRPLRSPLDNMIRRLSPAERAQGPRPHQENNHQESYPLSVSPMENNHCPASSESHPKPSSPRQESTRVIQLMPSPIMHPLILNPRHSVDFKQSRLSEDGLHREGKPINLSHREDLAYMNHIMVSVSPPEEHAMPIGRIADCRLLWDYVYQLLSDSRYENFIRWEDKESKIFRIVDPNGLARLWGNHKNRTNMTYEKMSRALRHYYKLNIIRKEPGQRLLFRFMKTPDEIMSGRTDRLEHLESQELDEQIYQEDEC
# Chain of ETV1 (P50549 whole entry): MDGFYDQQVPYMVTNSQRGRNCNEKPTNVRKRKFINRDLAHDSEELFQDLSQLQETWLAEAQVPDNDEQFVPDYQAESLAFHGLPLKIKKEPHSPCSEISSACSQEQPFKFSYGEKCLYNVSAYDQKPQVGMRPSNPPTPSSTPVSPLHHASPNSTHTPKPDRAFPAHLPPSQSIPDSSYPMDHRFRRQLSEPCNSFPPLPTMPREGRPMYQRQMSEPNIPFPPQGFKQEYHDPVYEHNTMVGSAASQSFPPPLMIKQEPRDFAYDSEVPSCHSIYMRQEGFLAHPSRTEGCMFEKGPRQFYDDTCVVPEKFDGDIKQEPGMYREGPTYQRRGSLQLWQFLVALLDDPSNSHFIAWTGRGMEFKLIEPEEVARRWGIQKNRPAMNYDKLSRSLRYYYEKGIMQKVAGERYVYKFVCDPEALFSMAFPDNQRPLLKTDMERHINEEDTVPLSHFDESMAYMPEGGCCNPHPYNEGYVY
# Chain of ELF4 (Q99607 whole entry, the tested form may be a part): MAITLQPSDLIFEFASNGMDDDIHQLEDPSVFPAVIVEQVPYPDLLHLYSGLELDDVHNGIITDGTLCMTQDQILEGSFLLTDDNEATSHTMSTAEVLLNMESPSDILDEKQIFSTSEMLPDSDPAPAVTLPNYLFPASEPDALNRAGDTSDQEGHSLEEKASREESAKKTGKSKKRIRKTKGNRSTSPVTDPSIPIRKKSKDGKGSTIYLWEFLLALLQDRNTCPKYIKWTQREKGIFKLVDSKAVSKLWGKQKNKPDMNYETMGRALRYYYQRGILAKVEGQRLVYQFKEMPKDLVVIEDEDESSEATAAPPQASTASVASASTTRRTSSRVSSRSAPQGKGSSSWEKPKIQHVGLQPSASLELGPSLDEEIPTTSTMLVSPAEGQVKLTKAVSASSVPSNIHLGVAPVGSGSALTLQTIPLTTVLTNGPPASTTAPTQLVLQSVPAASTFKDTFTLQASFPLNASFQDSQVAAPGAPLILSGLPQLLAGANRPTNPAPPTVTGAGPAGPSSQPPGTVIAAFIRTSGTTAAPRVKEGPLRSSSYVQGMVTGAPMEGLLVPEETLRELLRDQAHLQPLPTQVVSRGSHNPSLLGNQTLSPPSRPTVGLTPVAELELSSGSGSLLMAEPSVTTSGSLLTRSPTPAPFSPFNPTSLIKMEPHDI
sequence,measurement,setting,value
GCTATC,binding signal,ELF4,"1.14 fold enrichment (6-mer frequency, TF over GST control)"
same,binding signal,ETV2,"1.04 fold enrichment (6-mer frequency, TF over GST control)"
same,binding signal,ELF3,"1.04 fold enrichment (6-mer frequency, TF over GST control)"
same,binding signal,ETV1,"1.09 fold enrichment (6-mer frequency, TF over GST control)"
same,binding signal,ERF,"1.13 fold enrichment (6-mer frequency, TF over GST control)"
same,binding signal,ETV3L,"1.07 fold enrichment (6-mer frequency, TF over GST control)"
same,binding signal,ETS2,"1.01 fold enrichment (6-mer frequency, TF over GST control)"
same,binding signal,ETV7,"1.18 fold enrichment (6-mer frequency, TF over GST control)"
same,binding signal,ETV3,"1.03 fold enrichment (6-mer frequency, TF over GST control)"
same,binding signal,ETV6,"1.06 fold enrichment (6-mer frequency, TF over GST control)"
